According to PubChem BioAssay AID588358 (NMMLSC, 2011):
Among all 310,000 compounds or so, about 1,500 (0.48%) were called active. The list comes from a sample in which actives are over-represented; it also holds similar structures and randomly drawn compounds. Unmarked numbers belong to inactive results.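 Rule for the calls: active = binding more than 3 SD below its plate's average and above zero; inconclusive = below that plate limit but binding exactly zero; inactive = the rest.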

The molecules below were run against Desmoglein-3 (Homo sapiens) (UniProt P32926) (assay: blockers of anti-DSG3 scFv binding – biochemical, bead-based, flow cytometry, scFv-GFP, primary screen (AID 588358;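 note: hits lower antibody fragment binding to DSG3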)). Conditions: DSG3-coupled beads, at 10 µM, active compounds read low.
Sequence of Desmoglein-3 (Homo sapiens) (P32926 whole entry, looked up, the tested form may be a part): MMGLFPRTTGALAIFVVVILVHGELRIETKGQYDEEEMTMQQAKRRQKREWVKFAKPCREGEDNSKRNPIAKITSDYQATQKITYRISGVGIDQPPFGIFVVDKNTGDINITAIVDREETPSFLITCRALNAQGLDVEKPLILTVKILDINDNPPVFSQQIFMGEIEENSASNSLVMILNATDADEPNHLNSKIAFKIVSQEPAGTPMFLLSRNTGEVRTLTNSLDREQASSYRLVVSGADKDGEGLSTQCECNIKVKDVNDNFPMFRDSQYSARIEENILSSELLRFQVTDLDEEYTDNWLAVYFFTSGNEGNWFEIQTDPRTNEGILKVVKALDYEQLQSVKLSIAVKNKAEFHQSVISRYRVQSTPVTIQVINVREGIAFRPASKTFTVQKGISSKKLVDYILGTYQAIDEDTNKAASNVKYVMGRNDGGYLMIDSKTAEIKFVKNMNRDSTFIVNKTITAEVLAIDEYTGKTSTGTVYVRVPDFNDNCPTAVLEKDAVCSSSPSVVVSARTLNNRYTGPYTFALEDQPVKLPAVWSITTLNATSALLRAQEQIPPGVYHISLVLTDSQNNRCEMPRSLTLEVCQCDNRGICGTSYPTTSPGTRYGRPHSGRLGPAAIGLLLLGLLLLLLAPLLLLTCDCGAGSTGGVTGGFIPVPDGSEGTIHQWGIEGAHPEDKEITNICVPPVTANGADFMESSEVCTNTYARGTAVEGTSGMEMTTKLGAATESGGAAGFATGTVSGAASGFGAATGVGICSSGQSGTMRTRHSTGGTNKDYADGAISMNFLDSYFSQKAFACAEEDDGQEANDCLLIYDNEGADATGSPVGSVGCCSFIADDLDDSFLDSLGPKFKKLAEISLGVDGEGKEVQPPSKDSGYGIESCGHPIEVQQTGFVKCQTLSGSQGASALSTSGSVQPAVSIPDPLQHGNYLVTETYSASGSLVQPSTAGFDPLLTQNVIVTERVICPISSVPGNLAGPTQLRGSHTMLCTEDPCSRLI
For `O=C(COc1ccc(S(=O)(=O)N2CCCC2)cc1[N+](=O)[O-])N1CCCCC1`, the binding (percent of control) was 92.6%.
Molecule `CCC(C(=O)N1CCOCC1)n1c(C(=O)OC)cc2occc21` (stereo not given) has a binding (percent of control) of 99.3%.
For `CC(=O)Nc1cccc(Nc2nc(-c3cccs3)nc3ccccc23)c1`, the binding (percent of control) was 64.6% (active).
For `Cc1ccc2[nH]c3c(=O)n(Cc4ccccn4)cnc3c2c1`, the binding (percent of control) was 108%.
With `CC(C)n1ncc2c(C(=O)N3CCN(Cc4cccs4)CC3)cc(C3CC3)nc21` the binding (percent of control) was 101%.
For `COc1cc2ccccc2cc1C(=O)Nc1ccc(NC(=O)c2cccs2)cc1`, the binding (percent of control) was 87.2%.
Work on `CN(Cc1ccccc1)C(=O)CCC1CCN(C(=O)c2ccco2)CC1` yielded a binding (percent of control) of 91.8%.
`COc1ccc(NC(=O)CS(=O)(=O)c2ccccc2)cc1` was tested, and the binding (percent of control) was 103%.
`Cc1onc(-c2ccccc2)c1-c1nnc(COC(=O)c2ccc(N(C)C)cc2)o1` showed a binding (percent of control) of 109%.
`O=C(NCCOc1ccccc1)N1[C@H]2CC[C@@H]1C=C(c1ccc(F)cc1OCc1ccccc1)C2` was tested, and the binding (percent of control) was 107%.
`COc1ccc(S(=O)(=O)N2CCCC(C(=O)Nc3ccc(NC(=O)c4ccccn4)cc3)C2)cc1` (stereo not given) showed a binding (percent of control) of 101%.
With `COc1ccc(NC(=O)Cn2nnc(C(=O)NCCc3ccc(OC)c(OC)c3)c2N)cc1` the binding (percent of control) was 103%.
`CC(C)C1CCN(C(=O)C2CCC(=O)N(C3CCCCCC3)C2)CC1` (stereo not given) showed a binding (percent of control) of 101%.
For `CCOc1cc(N2CCOCC2)c(OCC)cc1NC(=O)c1ccc(C)s1`, the binding (percent of control) was 72.7% (active).
In the case of `C[C@@H]1CN([C@@H](C)CO)C(=O)c2c(c3ccccc3n2C)-c2ccccc2CO[C@H]1CN(C)C(=O)C1CC1`, the binding (percent of control) is reported as 101%.
For `Cc1cccc(NC(=O)CSCC(=O)Nc2nnc(C3CC3)s2)c1`, the binding (percent of control) was 105%.
`O=C(Cn1nnc(-c2ccccc2)n1)NC(=O)NC1CCCC1` gave a binding (percent of control) of 102%.
With `COc1ccc([C@H]2C[C@@H](n3cc(COC(=O)c4ccccc4)nn3)[C@H](O)CN2C(=O)c2cccs2)cc1` the binding (percent of control) was 106%.
In the case of `CCOc1ccc(NC(=O)NNC(=O)c2ccc(Cl)cc2Cl)cc1`, the binding (percent of control) is reported as 103%.
For `CCCCN1C(=O)C(CC(=O)NC(c2ccccc2)c2ccccc2)CC(C(=O)N2CCOCC2)=C1C` (stereo not given), the binding (percent of control) was 102%.
For `CN(C)c1cc[n+](Cc2ccccc2)cc1`, the binding (percent of control) was 99.9%.
Work on `O=C(COC(=O)CCc1c[nH]c2ccccc12)Nc1cccc(Cl)c1` yielded a binding (percent of control) of 102%.
For `COc1cccc(NC(=O)CN(C)C(=O)c2ccccc2CCc2ccccc2)c1`, the binding (percent of control) was 108%.
For `O=C(O)c1ccc(NN=CC2=C(N3CCOCC3)/C(=C/c3ccccc3)CC2)cc1`, the binding (percent of control) was 109%.
`C[C@H](O)[C@@H]1C(=O)N2CCc3c([nH]c4ccccc34)[C@@H]2C[C@@H]1N(C)C(=O)Nc1ccc(F)cc1` was tested, and the binding (percent of control) was 109%.
`COc1cc(/C=C2/C(=O)NN(c3cccc(Cl)c3)C2=O)cc(Br)c1O` showed a binding (percent of control) of 233%.
In the case of `S=c1[nH]nc(-c2cc(-c3ccccc3)n[nH]2)n1/N=C/c1c2ccccc2cc2ccccc12`, the binding (percent of control) is reported as 82.6% (active).
In the case of `Cc1cc2cc(CNC(=O)c3ccc(S(=O)(=O)N4CCOCC4)cc3)ccc2[nH]1`, the binding (percent of control) is reported as 95.4%.
`CCOC(=O)c1c(C)[nH]c(C)c1C(=O)COC(=O)/C=C/c1cccc([N+](=O)[O-])c1` was tested, and the binding (percent of control) was 98.5%.
In the case of `CCC(Oc1ccccc1)C(=O)OCC(=O)Nc1c(C)nn(-c2ccccc2)c1C` (stereo not given), the binding (percent of control) is reported as 106%.
For `CC1CCCN(S(=O)(=O)c2ccc(-c3ccc(=O)[nH]n3)o2)C1` (stereo not given), the binding (percent of control) was 49% (active).
Molecule `O=C(c1cc(-c2ccccc2O)on1)N1CCCC1` has a binding (percent of control) of 105%.
`CCCC(C(=O)N1CCOCC1)N1C(=O)C2C3C=CC(C3)C2C1=O` (stereo not given) was tested, and the binding (percent of control) was -12.4% (active).
`O=C(N/N=C/c1ccc([N+](=O)[O-])cc1)C(=O)N1CCCC1` was tested, and the binding (percent of control) was -16.9% (active).
Work on `COc1ccc(N2CCN(c3ccc([N+](=O)[O-])nc3)CC2)cc1` yielded a binding (percent of control) of 77.8%.
`Cn1nc(N)c2ncc(C(Cl)(Cl)Cl)nc21` showed a binding (percent of control) of 100%.
Work on `COc1cc(C)c(CN2CCN(C(=O)CCC(=O)c3ccc(C)s3)CC2)cc1OC` yielded a binding (percent of control) of 98.2%.
Molecule `CSc1ncccc1C(=O)N1CCCC(Nc2ccc(F)c(F)c2)C1` (stereo not given) has a binding (percent of control) of 104%.
With `Cc1ccc(Cc2c(-c3ccc(C)cc3)nc3c4ccccc4ccn23)cc1` the binding (percent of control) was 109%.
`CCOC(=O)C1CCN(C(=O)/C=C/c2cc(OC)c(OC)c(OC)c2)CC1` showed a binding (percent of control) of 101%.
With `C#CCOc1ccc(/C=C2/C(=O)ON=C2C)cc1OCC` the binding (percent of control) was 111%.
For `COc1cccc(/C=N/NC(=O)C(=O)N2CCCC2)c1`, the binding (percent of control) was 102%.
With `NS(=O)(=O)c1ccc(NC(=O)COC(=O)c2cc3ccccc3oc2=O)cc1` the binding (percent of control) was 9.15% (active).
In the case of `O=C(Cc1ccc([N+](=O)[O-])cc1)NCCS(=O)(=O)N1CCN(c2ccccc2)CC1`, the binding (percent of control) is reported as 97.2%.
For `O=C(CSc1ccccn1)N1CCN(S(=O)(=O)c2ccc(Cl)cc2)CC1`, the binding (percent of control) was 96.2%.
`CCN1CCCC1CNC(=O)c1ccc2c(c1)NC(=O)/C(=C\c1ccccc1F)S2` (stereo not given) was tested, and the binding (percent of control) was 94.9%.
In the case of `Cc1ccc(S(=O)(=O)NCCNC(C)c2ccc(Br)cc2)cc1` (stereo not given), the binding (percent of control) is reported as -19.8% (active).
`COc1cc(/C=C2\SC(=S)N(Nc3ncc(C(F)(F)F)cc3Cl)C2=O)cc(OC)c1OC` was tested, and the binding (percent of control) was 87.8% (active).
In the case of `CC(=O)Nc1c(-c2ccc(C)cc2)nc2ccc(Cl)cn12`, the binding (percent of control) is reported as 98.5%.
Molecule `c1ccc(CNCc2ccc(CNCc3ccccc3)cc2)cc1` has a binding (percent of control) of 102%.
In the case of `O=C(Cc1cccs1)Nc1nnc(C2CC2)s1`, the binding (percent of control) is reported as 125%.
For `CCOC(=O)CNc1nc(Cl)nc(Nc2ccccc2)n1`, the binding (percent of control) was 90.6%.
For `CCCCOC(=O)NCN1C(=O)C2C3C=CC(C3)C2C1=O` (stereo not given), the binding (percent of control) was 110%.
Molecule `COc1ccc(-n2ncc3c(SCC(=O)NNC(C)=O)ncnc32)cc1` has a binding (percent of control) of 102%.
With `COc1ccc(-c2noc(COc3ccc(Cl)c(C)c3)n2)cc1` the binding (percent of control) was 66.6% (active).
`COc1cccc(NC(=O)[C@H](Cc2c[nH]c3ccccc23)NC(=O)[C@@H]2Cc3ccccc3CN2)c1` was tested, and the binding (percent of control) was 63.9% (active).
For `Cc1ccc(-n2nc3cc(C)c(NC(=O)c4cccnc4)cc3n2)cc1`, the binding (percent of control) was 78.3% (active).
`Cc1csc(SCC(=O)Nc2ccc(C)c(S(=O)(=O)N(C)C)c2)n1` showed a binding (percent of control) of 100%.
For `CC(=O)Nc1ccc(C=Cc2ccc([N+](=O)[O-])cc2)cc1`, the binding (percent of control) was 101%.
`CN1OC[C@@H]2CN(C(=O)c3ccc(-c4ccccc4)cc3)[C@H](c3ccc(-c4cccc(F)c4)cc3)C[C@@H]21` was tested, and the binding (percent of control) was 98.8%.
For `Cc1cnc(C(=O)OCC(=O)NCCCc2ccccc2)cn1`, the binding (percent of control) was 104%.
Molecule `c1ccc(Cn2nnc3c(NCC4CC4)ncnc32)cc1` has a binding (percent of control) of 101%.
Molecule `CCC(O)C1CCN(Cc2cn(-c3ccc(OC)cc3)nc2-c2cccc(F)c2)CC1` (stereo not given) has a binding (percent of control) of 110%.
`C=CCn1nc(C(=O)OCC)cc1-c1sc(NC(=O)c2ccccc2)nc1C` showed a binding (percent of control) of 102%.
With `CC(=O)Nc1ccc(NC(=O)c2sc3nc4c(c(-c5ccc(C)cc5)c3c2N)CCC4)cc1` the binding (percent of control) was 6.32% (active).
Molecule `O=C(c1ccco1)N1CCN(Cc2cccc(C(F)(F)F)c2)CC1` has a binding (percent of control) of 107%.
In the case of `C[C@H](CO)N1C[C@H](C)[C@H](CN(C)C(=O)c2ccncc2)OCc2ccccc2-c2c(n(C)c3ccccc23)C1=O`, the binding (percent of control) is reported as 103%.
In the case of `COc1cccc(C(=O)Nc2nnc(S(=O)(=O)N3CCCCC3)s2)c1`, the binding (percent of control) is reported as 99.3%.
In the case of `CC1C(=O)N(Cc2cn(CC3CCCCC3)nn2)CCS(=O)(=O)N1Cc1ccc(-c2cccc(N(C)C)c2)cc1` (stereo not given), the binding (percent of control) is reported as 101%.
In the case of `COc1cccc(NC(=O)CN(C)C(=O)c2cc(Cl)nc3ccccc23)c1`, the binding (percent of control) is reported as 80.8% (active).
Work on `O=[N+]([O-])c1ccc(N/N=C/c2ccccc2)cc1` yielded a binding (percent of control) of 102%.
`CC1(C)OC(=O)C2=C(CC(c3ccccc3)OC2CCc2ccccc2)O1` (stereo not given) gave a binding (percent of control) of 109%.
`O=C1Nc2ccc(Br)cc2/C1=N/N=C/C1=C(N2CCOCC2)C(=C\c2ccccc2)/CC1` was tested, and the binding (percent of control) was 38.1% (active).
Work on `O=C(Nc1cc(F)ccc1F)c1ccc2c(=O)n3c(nc2c1)CCC3` yielded a binding (percent of control) of 98.5%.
`COc1ccc(-n2cc(CNC3CCOCC3)c(-c3cccc(F)c3)n2)cc1` was tested, and the binding (percent of control) was 21.8% (active).
`OCC1OC(n2cnc3c(N4CCCC4)ncnc32)C(O)C1O` (stereo not given) gave a binding (percent of control) of 102%.
For `O=C(CSc1ccc(-c2ccc(-n3cccn3)cc2)nn1)Nc1ccc([N+](=O)[O-])cc1`, the binding (percent of control) was 89.5% (active).
Molecule `CCOC(=O)c1c(NC(=S)SC)sc(C(=O)N2CCc3ccccc3C2)c1C` has a binding (percent of control) of 100%.
With `CCN1CCN(CCNC(=O)c2ccc3c(c2)NC(=O)/C(=C\c2cccc(Cl)c2)S3)CC1` the binding (percent of control) was 106%.
Molecule `COc1cc(NC(=O)C2=C(C)OCCS2)c(Cl)cc1C(=O)NCCCN1CCCC(C)C1` (stereo not given) has a binding (percent of control) of 105%.
In the case of `O=C(OCc1cn([C@H]2C[C@H](c3ccccc3)N(C(=O)c3cccs3)C[C@@H]2O)nn1)c1ccccc1`, the binding (percent of control) is reported as 106%.
`COc1ccc(NC(=O)[C@H](NC(=O)[C@@H]2Cc3ccccc3CN2)c2ccccc2)cc1` was tested, and the binding (percent of control) was 103%.
`COc1ccc(NC(=O)COC(=O)C2COc3ccccc3O2)cc1` (stereo not given) was tested, and the binding (percent of control) was 100%.
`CCOC(=O)c1cc(-c2sc(NC(=O)c3ccccc3)nc2C)n(-c2ccc(Br)cc2)n1` was tested, and the binding (percent of control) was 102%.
`NC(=S)NN=Cc1ccc(OC(=O)COc2cc(Cl)c(Cl)cc2Cl)cn1` was tested, and the binding (percent of control) was 102%.
For `C#CCOc1ccc(/C=C2/C(=O)NN(c3ccccc3)C2=O)cc1OC`, the binding (percent of control) was 81.6% (active).
`O=C(Nc1cccc(-n2cnnn2)c1)c1cccnc1` was tested, and the binding (percent of control) was 104%.
`Cc1ccc(Oc2cnn(-c3ccccc3)c(=O)c2Br)cc1` showed a binding (percent of control) of 117%.
Work on `O=C(c1cc(-c2ccc(O)cc2)on1)N1CCOCC1` yielded a binding (percent of control) of 104%.
`Cc1nc(-c2ccccc2)sc1C(=O)/C=C/N(C)C` was tested, and the binding (percent of control) was 97.8%.
With `CC1(C2CC2)NC(=O)N(CC(=O)N2CCN(c3ccccc3F)CC2)C1=O` (stereo not given) the binding (percent of control) was 101%.
In the case of `COc1ccc(NC(=O)C2CCC(CNC(=O)[C@@H]3Cc4ccccc4CN3)CC2)cc1` (stereo not given in full), the binding (percent of control) is reported as 104%.
Molecule `C=CCN(CC=C)S(=O)(=O)c1ccc(C(=O)Nc2sc3c(c2C(N)=O)CCCCC3)cc1` has a binding (percent of control) of 110%.
With `Cc1cccc(-c2nc(Nc3ccc(O)cc3)c3ccccc3n2)c1` the binding (percent of control) was 324%.
`N#CCCN(C(=O)Nc1ccc(Cl)c(Cl)c1)C1CCCCC1` showed a binding (percent of control) of 105%.
